High-throughput results (PubChem BioAssay)
A selection: hits, their analogues and other compounds. The true share with any hit is near 2.7%.
bovine MsrA act = activators of bovine methionine sulfoxide reductase A; actives 0.3% (n = 360,000); activation, % at 10.6 µM; AID 602163; purified bovine MsrA, absorbance read-out; in the data active means activation above about 7.5%;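 further: 0% = vehicle and 100% = reference activator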
MsrA inh = inhibitors of bovine MsrA. actives 0.75% (n = 360,000). inhibition, % at 15.5 µM. purified bovine MsrA, absorbance read-out. AID 651718; in the data active means inhibition above about 4.5%;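 further: 0% = vehicle wells with enzyme and 100% = reference inhibitor wells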
NadD inh = inhibitors of Staphylococcus aureus NadD; actives 0.78% (n = 360,000); inhibition, % at 20 µM; purified NadD enzyme, colorimetric absorbance read-out; AID 602399; in the data active means inhibition above about 26%
rCAG RNA binder = r(CAG) repeat RNA binding | TO-PRO-1 dye displacement fluorescence | inhibition, % at 3 µM | actives 1.3% (n = 370,000);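 active means inhibition above the plate cutoff, the mean of all test compounds on that plate plus 3 SD, cut at about 35% in these data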;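 further: 0% = DMSO alone and 100% = 100 µM mitoxantrone as full dye displacement; higher means more dye released from RNA so lower well fluorescence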
MsrA activ conf = confirmation of bovine methionine sulfoxide reductase A activators; AID 602270; actives 12% (n = 1,000); purified bovine MsrA, absorbance read-out; activation, % at 10.6 µM; shares compounds with bovine MsrA act; in the data active means activation above about 4%;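 further: enzyme coupled to thioredoxin and thioredoxin reductase with NADPH; 0% = vehicle wells and 100% = reference activator wells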
* hit, by the source's call; nt = no result shown.

SMILES	bovine MsrA act	MsrA inh	NadD inh	rCAG RNA binder	MsrA activ conf
CCCOc1ccc(-c2nc(=S)[nH][nH]2)cc1	9.2*	1	2	3	3
COc1cc2c(cc1OC)C(c1cc([N+](=O)[O-])ccc1O)NCC2 (centres undefined)	9.0*	0	-4	0	-7
Fc1ccc(-c2nc3ccc(Br)cn3c2Cc2cccc(Cl)c2)cc1	8.2*	0	4	10	-2
CCCNC(=O)C1(C)CCCN(C(=O)c2cc(C(C)(C)C)nn2C)C1 (centres undefined)	-2	0	0	-1	nt
Brc1ccc(-c2noc3c2-c2nc(C4CCCCC4)sc2CC3)cc1	-2	1	0	5	nt
O=c1[nH]c(=S)[nH]cc1Oc1ccc(Cl)cc1	9.0*	0	6	5	4.2*
CCC(C)C(=O)Nc1ccc(S(=O)(=O)Nc2nccs2)cc1 (centres undefined)	-5	1	-3	2	nt
O=c1c2ccccc2nc(N/N=C/c2ccc(O)cc2)n1O	0	2	2	2	nt
Cc1cccc(C)c1OCC(=O)NNC(=O)CNC(=O)c1ccc(OC(F)F)cc1	8.1*	-1	1	0	-1
COc1cc(NC(=O)c2cc(OC)c(OC)c(OC)c2)c(OC)cc1NC(=O)CN1CCCCC1	8.4*	1	2	1	0
COC(=O)[C@]12C[C@H](CC(=O)N3CCN(C(=O)C4CC4)CC3)C(=O)N(Cc3cccc4ccccc34)C1=C[C@H](C1CCCC1)O[C@@H]2C	nt	nt	nt	9	nt
CN(Cc1ccccc1)C(=O)c1cccc(NC(=O)C2CCCN(C(=O)OC(C)(C)C)C2)c1 (centres undefined)	7.7*	-1	-3	-10	-2
Cc1cccc(NC(=O)c2cc(S(=O)(=O)N3CCCCC3)ccc2Cl)n1	12*	0	-3	0	-1
CCOC(=O)c1cnc2c(OC)cccc2c1N1CCN(c2ccccc2OC)CC1	8.5*	0	-5	-9	-1
CC(=O)c1ccc(N2CCN(C(=O)CCS(=O)(=O)c3ccc4c(c3)CCN4C(C)=O)CC2)cc1	-2	3	0	2	nt
Cc1ccc(S(=O)(=O)N2CCCCC2)cc1NC(=O)Cn1cc(C(F)(F)F)ccc1=O	-4	0	6	4	nt
O=C(Nc1nccs1)C1(C(=O)C2CC2)CC(c2ccccn2)=NO1 (centres undefined)	nt	nt	nt	0	nt
CC(C)Cn1[nH]c2c3c(ccc2c1=O)C(=O)c1ccccc1C3=O	7.8*	nt	-4	nt	3
CCc1nnc(N/N=C/c2ccc(-c3ccc([N+](=O)[O-])cc3)o2)n1N	8.4*	1	2	4	0
O=C(N/N=C/c1cccs1)C1COc2ccccc2O1 (centres undefined)	8.6*	1	6	3	-2
COc1ccc(-c2noc(N3CCC(C(=O)NCCCN4CCCC(C)C4)CC3)n2)cc1 (centres undefined)	8.7*	-1	-7	3	0
CCOC(=O)/C(C#N)=C/c1ccc(N2CCN(C)CC2)cc1	1	3	-9	-3	nt
O=C(Nc1ccc(Cl)cc1)N[C@H]1CC[C@H](CCn2cc(-c3ccccc3F)nn2)O[C@@H]1CO	nt	0	nt	2	nt
Cc1ccc(C(=O)N(C)CC(=O)Nc2cccc(C)c2C)o1	3	-1	-5	2	nt
Cc1cc(=O)oc2c(N)nccc12	-17	nt	17	nt	nt
SMILES	bovine MsrA act	MsrA inh	NadD inh	rCAG RNA binder	MsrA activ conf
Cc1cc2nc(-c3cccc(Cl)c3)c(Cc3ccccc3)n2c(C)c1Br	1	nt	14	nt	nt
O=[N+]([O-])c1cc(S(=O)(=O)N2CCCC2)ccc1N/N=C/c1ccccn1	-2	0	-3	5	nt
CC(NC(=S)Nc1c(Br)cccc1OC(F)F)C(C)(C)C (centres undefined)	9.0*	0	-5	-7	0
NNC(=O)CSc1c(-c2ccccc2)c2cc(Cl)ccc2[nH]c1=O	-10	2	9	16	nt
CN(C)S(=O)(=O)c1cccc(C(=O)Nc2ccc(N3CCOCC3)cc2)c1	-3	1	5	4	nt
O=C(c1cccc([N+](=O)[O-])c1)c1cc2ccccc2o1	8.8*	1	-6	4	0
O=C(CC1CCCCC1)Nc1ccc(-c2ccc3nncn3n2)cc1	7.7*	0	-5	-1	-1
Cc1cc(NC(=O)CSc2nc3cc(Cl)ccc3s2)no1	-9	-2	1	1	nt
O=C(Nc1ccccc1Cl)N1CCN(c2ccc3nnc(-c4ccccc4)n3n2)CC1	17*	nt	-3	nt	-1
COc1ccc(CN2CCN(c3cc(C)nc4c5c(C)cc(C)nc5nn34)CC2)cc1F	-3	1	5	-1	nt
O=S(=O)(c1ccc(NC(=S)N/N=C/c2ccc(N3CCOCC3)cc2)cc1)N1CCOCC1	0	0	1	6	nt
Cc1ccc(C(=O)NCC(=O)N2CCN(c3ncccn3)CC2)s1	9.2*	-1	-1	0	0
CN(C)c1nc(OCCNC(=O)Nc2ccccc2)nc(N2CCOCC2)n1	16*	0	-4	-9	-1
CC1=C(C)CS(=O)N(c2ccc(S(N)(=O)=O)cc2)C1 (centres undefined)	7.8*	-1	4	2	-3
CCC(c1nnnn1C(C)(C)C)N1CCN(C2CCCC2)CC1 (centres undefined)	8.1*	0	-3	-2	-1
Cc1nnc(N/N=C\c2ccc(-c3ccccc3[N+](=O)[O-])o2)n1N	17*	2	12	4	-6
COc1ccc(-c2csc(/C(C#N)=C/Nc3cc4oc5ccccc5c4cc3OC)n2)cc1	13*	0	26	1	0
CCN1CCCC1CNC(=O)Cn1nc(C)n2nc(-c3ccccc3)cc2c1=O (centres undefined)	-3	1	-8	1	nt
O=C(COC(=O)Cc1ccccc1F)Nc1ccc2c(c1)OCCO2	11*	-1	-7	-3	-2
COC(=O)[C@H](NC(=O)c1cc(-c2ccccc2)nc2ccccc12)c1ccccc1	9.4*	1	-1	1	0
O=C(/C(C=Nc1cccc(C(F)(F)F)c1)=C(/O)c1ccco1)C(F)(F)F	-4	2	-2	2	nt
CC(C)C[C@H]1CNC(=O)C(=O)N1C[C@@H]1CCCN1C[C@H](Cc1ccccc1)N1C[C@H](Cc2ccccc2)N(CC2CCCCC2)C(=O)C1=O	7.9*	-1	26	3	0
CCOC(=O)N1CCN(C(=O)c2ccc3nc4ccc(Cl)cc4c(=O)n3c2)CC1	-2	1	2	14	nt
CCOc1ccc(CC2S/C(=N/N=C/c3ccco3)NC2=O)cc1 (centres undefined)	-3	4	1	6	nt
CC1CCCC(NC(=O)COC(=O)c2ccccc2[N+](=O)[O-])C1C (centres undefined)	-10	0	-4	-5	nt
O=C1NC[C@@H](CCCCN2C[C@H](Cc3ccc(O)cc3)N(CCC3CCCCC3)C(=O)C2=O)N(Cc2ccccc2)C1=O	-2	0	26	4	nt
Cn1c(-c2sccc2OCc2ccc(Cl)cc2Cl)n[nH]c1=S	17*	1	4	9	-1
O=C(CSc1nc2cc(Cl)ccc2s1)c1cc2ccccc2o1	9.9*	2	-4	22	-2
